# Reference: PubChem BioAssay (Tox21)
# Results filed as inconclusive are left out. Entries that show only a call come without a potency. Values without a mark were called inactive. Activity calls are given as the source filed them. Calls come from the whole dose curve; as a rule, active = well fitted curve in the direction sought with a large enough effect in the repeat runs; inconclusive = weak or mixed curves; inactive = no such curve, though single readings can be large; an effect the other way counts as inactive or inconclusive.
# Experiment: qHTS assay to identify small molecule antagonists of the thyroid receptor (TR) signaling pathway - cell viability counter screen (AID 743064); note: nearly all actives have a fitted effect of over 50% in size
# Conditions: GH3.TRE-Luc viability, CellTiter-Fluor, 24 h; series mostly up to 70.3 µM
# Method in brief: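 Plate GH3.TRE-Luc cells; incubate 4 h at 37 °C; add compound, then T3 to 1 nM final; incubate 23.5 h; add CellTiter-Fluor; incubate 30 min at 37 °C, 5% CO2; read fluorescence.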
row,Compound,Potency
1,CC(C)COC(=O)CCCCC(=O)OCC(C)C,inactive
2,CCN1CN(CC)CN(CC)C1,inactive
3,CCS(=O)(=O)CCn1c([N+](=O)[O-])cnc1C,inactive
4,OC[C@@H](O)[C@H](O)[C@@H](O)[C@@H](O)CO,inactive
5,CCC(=O)OCCC(C)CCC=C(C)C (configuration not stated),inactive
6,O=c1cc(O)c(Cl)c[nH]1,inactive
7,CC(=O)c1ccc(OCC(=O)N2CCCCC2)cc1,inactive
8,CCCCCCCCCCCCC,inactive
9,COc1ccc(NS(=O)(=O)c2ccc(N)cc2)nn1,inactive

# Experiment: qHTS assay to identify small molecule antagonists of the thyroid receptor (TR) signaling pathway (AID 743065); note: nearly all actives have a fitted effect of over 55% in size; note: potency is the fitted concentration of half-maximal effect
# Conditions: GH3.TRE-Luc, T3-stimulated luciferase inhibition, 23.5 h; series mostly up to 70.3 µM
# Method in brief: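 GH3.TRE-Luc rat pituitary cells carrying two TR response elements driving luciferase were plated for 4 h, given compound plus 1 nM T3 (final), and incubated 23.5 h at 37 C. ONE-Glo luminescence measured reporter inhibition; CellTiter-Fluor fluorescence tracked cytotoxicity.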
Compound,Potency,"activity, negative = inhibition"
CCCCC/C=C/CC(=O)OC,inactive,
Cc1nc2ccccc2c(=O)o1,inactive,
FC(F)(F)/C(=N\OCC1OCCO1)c1ccc(Cl)cc1,inactive,
C=CCCCCCCCCCCC,,8.56% [at 8.44 µM]
CCCCCCCCCCCCCC(=O)OC,inactive,
NC(Cc1c[nH]c2ccccc12)C(=O)O (configuration not stated),inactive,
CNC(=O)C(c1ccccc1)c1ccccc1,inactive,
Cc1nc(C)nc(N2C[C@@H](C)N(c3ccnc([C@@H](C)O)n3)[C@@H](C)C2)n1,inactive,
NS(=O)(=O)c1cc2c(cc1Cl)NC(C(Cl)Cl)NS2(=O)=O (configuration not stated),inactive,
O=C(O)c1ccccc1C(=O)Nc1ccc(S(=O)(=O)Nc2nccs2)cc1,inactive,
C[C@H](CCC(=O)NCC(=O)O)[C@H]1CC[C@H]2[C@@H]3[C@H](O)C[C@@H]4C[C@H](O)CC[C@]4(C)[C@H]3C[C@H](O)[C@]12C,inactive,
COc1ccc(/C=N/NC(=O)c2ccncc2)cc1OC,inactive,
C=CCOc1cc(Cl)ccc1C(=O)NCCN(CC)CC,13.3 µM (active),
